Laboratory results taken from PubChem BioAssay AID2315 (National Center for Advancing Translational Sciences (NCATS), 2010).
Hit rate of the full screen: of about 290,000 compounds, about 27,000 (9.3%) were called active. Cut-off read from the data, not from the text of the source: active = inhibition mostly above about 28% (no sharp cut-off); inactive = mostly below about 43%. Shown is part of a subset that was picked to be rich in actives.

test: A qHTS for Small Molecule Inhibitors of Shiga Toxin; conditions: Vero cells, Shiga toxin protein synthesis inhibition reporter; at 38.7 µM, hits give high values; note: 0% is about no effect

SMILES	inhibition
COC(=O)N/N=C/c1ccc(-c2ccc(Cl)c(Cl)c2)o1	59.7% (active)
Cc1cc(=O)n2nc(N3CCC(C(=O)Nc4c(F)c(F)c(F)c(F)c4F)CC3)sc2n1	-3.72% (inactive)
O=C(c1cc(-c2cccs2)on1)N1CCCCC1	124% (active)
CC1CC(C)CN(S(=O)(=O)c2cccc3nonc23)C1 (stereo unspecified)	-8.46% (inactive)
COc1cccc(NC(=O)N2CCCC2C(=O)NC2CCCCC2)c1 (stereo unspecified)	-3.54% (inactive)
c1cnc(N2CCN(c3ccc4ccccc4n3)CC2)nc1	71.6% (active)
CCOC(=O)NNC(=O)c1ccc(Cl)cc1	11.6% (inactive)
Cc1ccc(C(=O)Cc2nnc(C)s2)cc1	58.4% (active)
C=CCSc1nc2c(c(=O)[nH]c(=O)n2C)n1Cc1ccccc1	-6.62% (inactive)
Nc1nc(NCc2ccccc2)n(-c2ccccc2)n1	-6.24% (inactive)
COc1cccc(-c2cc3nc4c(c(N5CCC6(CC5)OCCO6)n3n2)CCCC4)c1	63.6% (active)
CCOc1ccc(NC(=O)CSc2nncn2C)cc1	-2.49% (inactive)
CC(=O)c1nn(-c2cccc(C(F)(F)F)c2)c(=O)[nH]c1=O	21.6% (inactive)
O=C(Nc1nc2ccc([N+](=O)[O-])cc2s1)c1ccncc1	35% (inactive)
CCCOc1ccc(C2=CSC3=NCCN23)cc1Cl	-7.6% (inactive)
CCOC(=O)c1cc2n(c1N)-c1ccccc1C2=O	72.9% (active)
CCN(c1ccccc1)S(=O)(=O)c1ccc(NC(=O)C(C)(C)C)cc1	3.09% (inactive)
COc1cccc(OCc2nnc3n2N=C(c2ccccc2)C(CC(=O)O)S3)c1 (stereo unspecified)	-9.17% (inactive)
COc1ccc(NC(=O)C2C3CCC(O3)C2C(=O)O)cc1OC (stereo unspecified)	-5.78% (inactive)
O=C(Nc1ccc2nccnc2c1)c1ccco1	98.5% (active)
O=C(O)c1ccc(/C=N/Nc2nc(N3CCCCC3)nc(N3CCCCC3)n2)cc1	-6.74% (inactive)
NC(=O)C1CCCN(CC(=O)N2CCN(c3ccccc3)CC2)C1 (stereo unspecified)	-5.2% (inactive)
COc1ccc(OCC(=O)Nc2nnc(-c3ccco3)s2)cc1	2.24% (inactive)
COc1ccc(NC(=O)CCCC(=O)c2ccccc2)cc1	6.27% (inactive)
Oc1ccc(C2Nc3cccc4cccc(c34)N2)cc1	-4.55% (inactive)
CCSc1nc(O)c(C(c2cccc(OC)c2)c2c(O)nc(SCC)[nH]c2=O)c(=O)[nH]1	19.1% (inactive)

SMILES	inhibition
Cc1cccc(CSc2nnc(C)c(=O)n2N)c1	-13% (inactive)
NNC(=O)c1nnn(-c2nonc2N)c1CN1CCCC1	-1.91% (inactive)
C/C(=N\NS(=O)(=O)c1ccc(Br)cc1)c1cccs1	-4.11% (inactive)
Cc1c(CN2CCCC(C(=O)c3cccc(Cl)c3)C2)c(=O)n(-c2ccccc2)n1C (stereo unspecified)	-7.01% (inactive)
CC(C)Sc1ncnc2c1cnn2-c1ccccc1	96.6% (active)
O=C(Cc1ccccc1Cl)N1CCOCC1	-11.4% (inactive)
COc1ccc(OCC(=O)Nc2ccc(NC(=O)c3ccco3)c(C)c2)cc1	19.3% (inactive)
O=C(COC(=O)c1cccs1)Nc1ccccc1Cl	36.9% (active)
CC(=O)c1c(C)[nH]c(C(=O)OCC(=O)NCCC(C)C)c1C	-4.2% (inactive)
CCn1cc(C(=O)N2CC(C)CC(C)C2)c(=O)c2cc(S(=O)(=O)N3CCCC3)ccc21 (stereo unspecified)	-9.23% (inactive)
O=C(c1cc(COc2ccc(F)cc2F)on1)N1CCOCC1	81.3% (active)
CC(=O)c1sc(NC(=O)C2=NN(c3ccccc3)C(=O)CC2)nc1C	21.6% (inactive)
O=C(NCc1ccco1)/C(=C/c1ccco1)NC(=O)c1ccccc1	-2.21% (inactive)
Cc1cccc(NC(=O)c2ccc3ccccc3n2)n1	80.6% (active)
CCCc1nc2ccccc2c(=O)n1/N=C/c1ccc(O)c(O)c1	-7.79% (inactive)
CCC(C(=O)OC)n1cnc2scc(-c3ccc(C)cc3)c2c1=O (stereo unspecified)	-4.36% (inactive)
Cc1cccc(C(=O)Nc2ccc(C(=O)N/N=C/c3cccc(C)n3)cc2)c1	3.17% (inactive)
Clc1ccc(-c2csc(-c3ccncc3)n2)cc1	78.2% (active)
O=C(NCc1ccccn1)c1cc2ccccc2oc1=O	72.4% (active)
COc1ccc(NC2CCCN(C(=O)c3ccncc3)C2)cc1 (stereo unspecified)	-17.1% (inactive)
O=C(CCN1C(=O)c2ccncc2C1=O)Nc1ccc2c(c1)OCCO2	13.6% (inactive)
COc1cccc(/C=N\NC(=O)C2=NNC(=O)C2C)c1O (stereo unspecified)	66.4% (active)
O=C(Oc1ccc(F)cc1)N1CCOCC1	-2.55% (inactive)
CCc1cc2c(=O)c(-c3ccon3)c(N)oc2cc1OC	82.2% (active)
CC(=O)Nc1cc2ccc(OC(C)=O)cc2oc1=O	-11.8% (inactive)
COCc1c(C(=O)N/N=C\c2cccnc2)nnn1-c1nonc1N	-0.307% (inactive)

SMILES	inhibition
C=CCNc1ncnc2ccc(Br)cc12	-28.8% (inactive)
CC(CCc1ccccc1)NC(=O)COC(=O)c1ccc(F)cc1 (stereo unspecified)	-4.73% (inactive)
Cc1ccc(NC(=O)Nc2ccc3oc(C)nc3c2)cc1	144% (active)
O=C(Nc1cccnc1Cl)c1cc(-c2ccccc2O)on1	73.1% (active)
CCOC(=O)CNC(=O)CSc1ncccc1-c1nc2ccccc2[nH]1	-7.03% (inactive)
Cc1cccc(NS(=O)(=O)c2cc(Cl)ccc2Cl)n1	2.75% (inactive)
C[C@H]1[C@H]2c3nc4ccccc4n3C[C@H]1ON2C1CCCCC1	-7.22% (inactive)
Cc1nnc2sc(-c3ccco3)nn12	-4.02% (inactive)
C(=N\n1cnnc1)/c1cccnc1	2.15% (inactive)
O=C(Nc1ccc(-c2cscn2)cc1)C1CCCN(Cc2ccc(CO)o2)C1 (stereo unspecified)	7.25% (inactive)
COC(=O)CN1C(=O)[C@H]2[C@@H](/C=C/c3ccccc3)N3C(=O)CN(CC4CC4)C(=O)[C@@]3(Cc3ccccc3)[C@H]2C1=O	-11.8% (inactive)
c1ccc(-c2nnc(SCc3nc4ccccc4[nH]3)o2)cc1	36.1% (inactive)
COc1ccc(C(=O)Nc2cccc(S(C)(=O)=O)c2)cc1	21.9% (inactive)
COc1ccc(CNC(=O)C2CCN(S(=O)(=O)c3ccc(SC)cc3)CC2)cc1	-9.94% (inactive)
Cc1cc2oc(=O)cc(CN3CCN(Cc4ccccc4)CC3)c2cc1C	-3.23% (inactive)
Cc1cccc(-c2noc(-c3ccc(F)cc3)n2)c1	152% (active)
CCc1c(O)nc(SCC(=O)N2CCCCC2)n(-c2ccccc2C)c1=O	13% (inactive)
O=c1[nH]cnc(O)c1C(c1ccc(F)cc1)c1c(O)nc[nH]c1=O	8.92% (inactive)
Cc1cc(C)c2c(Cn3ccnc3)cc(=O)oc2c1	-6.18% (inactive)
COc1cccc(CNC(=O)c2cccnc2Sc2ccc(Cl)cc2)c1	-40.4% (inactive)
Cc1ccc(C(=O)NCCNS(=O)(=O)c2ccccc2)cc1	1.8% (inactive)
Fc1ccc(/C=N/Nc2nc(-c3cccnc3)nc3ccccc23)cc1	47.7% (active)
COc1ccc(NC(=O)CN2C(=O)COc3ccc(S(=O)(=O)N4CCOCC4)cc32)c(OC)c1	-2.93% (inactive)
CCSCc1nc(N)nc(NCCc2ccccc2)n1	15.6% (inactive)
CCCCCCC(=O)N(O)C1CC(=O)N(c2ccccc2)C1=O (stereo unspecified)	-2.28% (inactive)
O=S(=O)(Nc1ccc2nc(-c3ccco3)[nH]c2c1)c1ccccc1	70.6% (active)

SMILES	inhibition
Cc1c(C)c2c(OCC(=O)NCCCO)cc3c(c2oc1=O)CCC(C)(C)O3	-7.03% (inactive)
O=C(/C=C/c1ccccc1[N+](=O)[O-])NCC1CCCO1 (stereo unspecified)	28% (inactive)
Cc1ccc(Sc2cc(C(=O)c3ccccc3C(=O)O)ccc2[N+](=O)[O-])cc1	1.21% (inactive)
COC(=O)c1cccc(C(=O)N2CCC(CCC(=O)NCc3ccc(F)cc3)CC2)c1	-4.62% (inactive)
COc1ccc(N2CCN(S(=O)(=O)c3ccc4c(c3)NC(=O)C(C)C(=O)N4)CC2)cc1 (stereo unspecified)	-6.85% (inactive)
CCCOC(=O)C1=C(C)NC2=C(C(=O)C(C(=O)OC)C(C)C2)C1c1ccc(N(C)C)cc1 (stereo unspecified)	16.2% (inactive)
NS(=O)(=O)c1ccc(-c2ccc(/C=C3\SC(=O)NC3=O)o2)cc1	-1.11% (inactive)
COc1ccc(/C=C(/CC(=O)Nc2ccc(C)cc2)c2nc3ccccc3s2)cc1	19.4% (inactive)
O=C(NCCCN1CCCCCC1)c1ccc(N2CCCC2=O)cc1	0.987% (inactive)
Cc1ccc(C(=O)Nc2ccc(C)c(S(=O)(=O)N(C)C)c2)s1	64.1% (active)
CNC(=O)n1ccc(C(=O)N2CCCCC2)n1	-5.37% (inactive)
O=C(NCCN1CCN(C(=O)c2cccc([N+](=O)[O-])c2)CC1)C(=O)NCc1ccc(Cl)cc1	-5.68% (inactive)
Cc1cccc(N2C(=O)c3cccnc3C2=O)c1	23.8% (inactive)
Cc1ccc(NC(=O)C2CCCN2S(=O)(=O)c2cccc3cccnc23)c(C)c1 (stereo unspecified)	-11.1% (inactive)
COc1ccc(C2Nc3ccccc3C(=O)N2Cc2ccccc2)cc1Cn1nnc2ccccc21 (stereo unspecified)	-22.2% (inactive)
COC(=O)c1ccc(S(=O)(=O)N2CCc3ccccc3C2)cc1	-1.69% (inactive)
CCC(C)[C@H](NC(=O)N1CCn2c1nc1ccccc12)C(=O)NCc1ccc(OC)cc1 (stereo partly specified)	13.9% (inactive)
COc1ccc2c(c1)c1nc3n(c(=O)c1n2CC(=O)Nc1ccccc1)CCS3	10.6% (inactive)
O=C(NNC(=O)c1csc(-c2cccnc2)n1)Nc1ccc(Cl)cc1	4.07% (inactive)
O=C(C1CCCN(S(=O)(=O)c2ccc([N+](=O)[O-])cc2)C1)N1CCCCC1 (stereo unspecified)	2.21% (inactive)
O=C(Nc1nnc(C2CC2)s1)c1ccccn1	109% (active)
O=C(NNC(=O)C1CCCC1)c1ccc(F)cc1	10.8% (inactive)
Cc1c(C(=O)N2CCCC2)c(S(=O)(=O)NCC(C)c2ccccc2)c(C)n1C (stereo unspecified)	-3.94% (inactive)
